Reference: PubChem BioAssay (Tox21)
Results filed as inconclusive are left out. Where a call stands in place of a potency, no number is given. Values without a mark were called inactive. Active and inactive are the calls of the source. Unless noted, calls follow the shape of the full dose curve.

Legend:
[1] = qHTS assay to identify small molecule antagonists of the vitamin D receptor (VDR) signaling pathway - cell viability counter screen (AID 743225; active = well fitted curve in the direction sought with a large enough effect in the repeat runs; an effect the other way counts as inactive or inconclusive; also: nearly all actives have a fitted effect of over 50% in size)
Outline: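 Parallel cytotoxicity test: VDR-UAS-bla HEK 293T, 3 nM (final) 1-alpha,25-dihydroxyvitamin D3 with test compound, 16 h, 37C. Endpoint is CellTiter-Glo luminescence in the same wells.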

[2] = qHTS assay to identify small molecule agonists of the NFkB signaling pathway (AID 1159509; active = well fitted curve in the direction sought with a large enough effect in the signal ratio in the repeat runs, not every such curve was filed as active; the % refers to the signal ratio; also: series mostly up to about 61 µM)
Outline: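 Readout: FRET fluorescence, 405 nm excitation, 460/530 nm emission; beta-lactamase expression disrupts FRET. Cells: ME-180 stably carrying NF-kB-driven bla reporter. Compound exposure 5 hr, 37 C, 5% CO2.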

[3] = qHTS assay to identify small molecule agonists of the NFkB signaling pathway - cell viability counter screen (AID 1159515); also: series mostly up to about 61 µM; nearly all actives have a fitted effect of over 55% in size
Outline: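 Cells are seeded (2,000 NFkB-bla ME-180 per well), rested overnight, and dosed with DMSO-dissolved compounds for 5 hr at 37 C. Viability is then read by CellTiter-Glo luminescence after 30 min at room temperature.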

[4] = qHTS assay to identify small molecule agonists of the endoplasmic reticulum stress response signaling pathway (AID 1159516; active = well fitted activation curve with a large enough effect in the signal ratio in the repeat runs, not every such curve was filed as active; the % refers to the signal ratio)
Outline: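 Cells are seeded at 1,500 per well and incubated overnight. Compounds in DMSO are added for 5 hr at 37 C, then beta-lactamase FRET substrate for 2 hr at room temperature, and fluorescence at 460 and 530 nm is measured.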

[5] = qHTS assay to identify small molecule agonists of the endoplasmic reticulum stress response signaling pathway - cell viability counter screen (AID 1159517);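 also: HeLa cells carrying an ER stress response element beta-lactamase reporter; series mostly up to about 61 µM; nearly all actives have a fitted effect of over 50% in size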
Outline: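 Cytotoxicity of test compounds toward ESRE-bla HeLa cells was assessed after 5 hr exposure. The luminescent CellTiter-Glo signal was measured 30 min after reagent addition.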

[6] = qHTS assay to identify small molecule antagonists of the retinoid-related orphan receptor gamma (ROR-gamma) signaling pathway - cell viability counter screen (AID 1159520; active = well fitted curve in the direction sought with a large enough effect in the repeat runs; an effect the other way counts as inactive or inconclusive; also: nearly all actives have a fitted effect of over 50% in size; also: potency is read from the fitted curve at half-maximal effect)
Outline: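 Tet-on ROR gamma CHO cells (1,000/well) were plated 4 hr, given compounds in DMSO for 2 hr at 37 C, then induced with 1 uM final doxycycline for 16 hr. Viability was read as ATP by CellTiter-Glo luminescence after 30 min.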

[7] = molecular target: Nuclear receptor ROR-gamma (Homo sapiens) (UniProt P51449); assay: qHTS assay to identify small molecule antagonists of the retinoid-related orphan receptor gamma (ROR-gamma) signaling pathway (AID 1159521; active = well fitted curve in the direction sought with a large enough effect in the repeat runs; an effect the other way counts as inactive or inconclusive; also: nearly all actives have a fitted effect of over 50% in size; also: potency is read from the fitted curve at half-maximal effect;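 as to activity change, negative = inhibition: CHO cells with doxycycline inducible ROR-gamma driving an RORE luciferase reporter; top concentration of the series differs between compounds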)
Outline: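 Decreased RORE-driven luciferase luminescence indicates antagonism. Tet-on RORγ CHO cells received compound, then 1 uM final doxycycline 2 h later; signal read after 16 h incubation.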

[8] = qHTS assay to identify small molecule agonists of the AP-1 signaling pathway - cell viability counter screen (AID 1159525); also: nearly all actives have a fitted effect of over 55% in size
Outline: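 Each titration point was normalised to DMSO and tetra n-octyl ammonium bromide controls. The read was Cell Titer Glo luminescence after 30 min at RT, following 5 h compound exposure of ME-180 AP-1-bla cells at 37 °C.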

[9] = qHTS assay to identify small molecule agonists of the AP-1 signaling pathway (AID 1159526)
[10] = molecular target: Retinoic acid receptor RXR-alpha (Homo sapiens) (UniProt P19793); assay: qHTS assay to identify small molecule agonists of the RXR signaling pathway (AID 1159527); also: nearly all actives have a fitted effect of over 35% in size; also: potency is read from the fitted curve at half-maximal effect
Sequence of Retinoic acid receptor RXR-alpha (Homo sapiens) (P19793 whole entry, looked up): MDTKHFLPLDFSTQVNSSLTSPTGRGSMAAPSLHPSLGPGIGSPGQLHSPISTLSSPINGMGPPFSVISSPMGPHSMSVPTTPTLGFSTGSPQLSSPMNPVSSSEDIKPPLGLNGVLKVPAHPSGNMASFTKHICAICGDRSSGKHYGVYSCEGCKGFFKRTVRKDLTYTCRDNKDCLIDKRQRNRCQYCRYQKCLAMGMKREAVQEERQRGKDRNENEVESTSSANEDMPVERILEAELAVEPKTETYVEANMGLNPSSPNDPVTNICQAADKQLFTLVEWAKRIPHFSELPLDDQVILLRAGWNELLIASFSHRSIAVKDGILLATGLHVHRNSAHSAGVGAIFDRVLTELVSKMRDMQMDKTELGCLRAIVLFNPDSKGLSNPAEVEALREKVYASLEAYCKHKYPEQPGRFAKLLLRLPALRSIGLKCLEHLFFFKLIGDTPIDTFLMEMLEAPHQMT
Outline: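 16 hr incubation of compound-treated RXR-alpha-UAS-bla HEK 293T cells (2% charcoal-stripped FBS, 37 C) preceded a 2 hr room-temperature LiveBLAzer FRET substrate step and blue/green fluorescence measurement.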

SMILES	outcome [1]	outcome [2]	outcome [3]	outcome [4]	outcome [5]	Potency [6]	Potency [7]	outcome [8]	Potency [9]	Potency [10]	viability change, negative = cytotoxic [1]	activation [2]	activity, negative = cytotoxic [3]	activation [4]	activity change, negative = cytotoxicity [5]	activity, negative = cytotoxicity [6]	activity change, negative = inhibition [7]	viability change, negative = cytotoxic [8]	activation [9]
OC1OC[C@@H](O)[C@H](O)[C@H]1O (stereo partly specified)	inactive	inactive	inactive	inactive	inactive	inactive	inactive	inactive	inactive	inactive	–	–	–	–	–	–	–	–	–
Cc1cc(C)c(NC(=O)CN(CC(=O)O)CC(=O)O)c(C)c1Br	inactive	inactive	inactive	inactive	inactive	inactive	inactive	inactive	inactive	inactive	–	–	–	–	–	–	–	–	–
Nc1cc(C(Cl)=C(Cl)Cl)c(S(N)(=O)=O)cc1S(N)(=O)=O	inactive	inactive	inactive	inactive	inactive	inactive	inactive	inactive	inactive	inactive	–	–	–	–	–	–	–	–	–
[O-][N+](=Nc1ccccc1)c1ccccc1	inactive	inactive	inactive	inactive	inactive	inactive	inactive	inactive	inactive	inactive	–	–	–	–	–	–	–	–	–
C#CC(O)CCCCC (stereo unspecified)	inactive	inactive	inactive	inactive	inactive	inactive	inactive	inactive	inactive	inactive	–	–	–	–	–	–	–	–	–
OCc1ccccn1	inactive	inactive	inactive	inactive	inactive	inactive	inactive	inactive	inactive	inactive	–	–	–	–	–	–	–	–	–
CC/C=C\C#N	inactive	inactive	inactive	inactive	inactive	inactive	inactive	inactive	inactive	inactive	–	–	–	–	–	–	–	–	–
OCCN1C[C@H](O)[C@@H](O)[C@H](O)[C@H]1CO	inactive	inactive	inactive	inactive	inactive	inactive	inactive	inactive	inactive	inactive	–	–	–	–	–	–	–	–	–
CC(CCO)CCCC(C)(C)O (stereo unspecified)	inactive	inactive	inactive	inactive	inactive	inactive	inactive	inactive	inactive	3.09 µM (active)	–	–	–	–	–	–	–	–	–
Cn1cnc2c(=O)[nH]c(N)nc21	inactive	inactive	inactive	inactive	inactive	inactive	inactive	inactive	inactive	inactive	–	–	–	–	–	–	–	–	–
CCCCCOC(=O)Nc1nc(=O)n([C@@H]2O[C@H](C)[C@@H](O)[C@H]2O)cc1F	inactive	inactive	inactive	inactive	inactive	inactive	11.9 µM (active)	inactive	inactive	inactive	–	–	–	–	–	–	–	–	–
CCCCCCCCCCCCI	inactive	inactive	inactive	inactive	inactive	inactive	inactive	inactive	inactive	inactive	–	–	–	–	–	–	–	–	–
Nc1ccc2cc(S(=O)(=O)O)ccc2c1	inactive	inactive	inactive	inactive	inactive	inactive	inactive	inactive	inactive	inactive	–	–	–	–	–	–	–	–	–
O=C(O)/C=C/c1ccc(/C=C/C(=O)O)cc1	inactive	inactive	inactive	inactive	inactive	inactive	inactive	inactive	inactive	inactive	–	–	–	–	–	–	–	–	–
C#CC(O)C(CC)CCCC (stereo unspecified)	inactive	inactive	inactive	inactive	inactive	inactive	inactive	inactive	inactive	inactive	–	–	–	–	–	–	–	–	–
O=C(CCOCCOCCOCCOCCC(=O)Nc1c(I)cc(I)c(C(=O)O)c1I)Nc1c(I)cc(I)c(C(=O)O)c1I	inactive	inactive	inactive	inactive	inactive	inactive	inactive	inactive	inactive	inactive	–	–	–	–	–	–	–	–	–
NS(=O)(=O)c1cc(C2(O)NC(=O)c3ccccc32)ccc1Cl (stereo unspecified)	inactive	inactive	inactive	inactive	inactive	inactive	inactive	inactive	inactive	inactive	–	–	–	–	–	–	–	–	–
Nc1[nH]c(=O)ncc1F	inactive	inactive	inactive	inactive	inactive	inactive	inactive	inactive	inactive	inactive	–	–	–	–	–	–	–	–	–
Cc1ccccc1Br	inactive	inactive	inactive	inactive	inactive	inactive	inactive	inactive	inactive	inactive	–	–	–	–	–	–	–	–	–
CCOC(=O)[C@H](CCc1ccccc1)N[C@@H](C)C(=O)N1CCC[C@H]1C(=O)O	inactive	inactive	inactive	inactive	inactive	inactive	inactive	inactive	inactive	inactive	–	–	–	–	–	–	–	–	–
O=c1[nH]c(=O)n([C@H]2O[C@H](CO)[C@@H](O)[C@@H]2O)cc1/C=C\Br	inactive	inactive	inactive	inactive	inactive	inactive	inactive	inactive	inactive	inactive	–	–	–	–	–	–	–	–	–
C1COCCO1	inactive	inactive	inactive	inactive	inactive	inactive	inactive	inactive	inactive	inactive	–	–	–	–	–	–	–	–	–
COC(C(=O)O)c1ccccc1 (stereo unspecified)	inactive	inactive	inactive	inactive	inactive	inactive	inactive	inactive	inactive	inactive	–	–	–	–	–	–	–	–	–
CO[Si](CCCNCCC[Si](OC)(OC)OC)(OC)OC	inactive	inactive	inactive	inactive	inactive	inactive	inactive	inactive	inactive	inactive	–	–	–	–	–	–	–	–	–

SMILES	outcome [1]	outcome [2]	outcome [3]	outcome [4]	outcome [5]	Potency [6]	Potency [7]	outcome [8]	Potency [9]	Potency [10]	viability change, negative = cytotoxic [1]	activation [2]	activity, negative = cytotoxic [3]	activation [4]	activity change, negative = cytotoxicity [5]	activity, negative = cytotoxicity [6]	activity change, negative = inhibition [7]	viability change, negative = cytotoxic [8]	activation [9]
COc1cc(CCC(C)=O)ccc1O	inactive	inactive	inactive	inactive	inactive	inactive	inactive	inactive	inactive	–	–	–	–	–	–	–	–	–	–
NC(=S)Nc1cccc2ccccc12	–	–	–	–	–	–	–	–	–	–	-0.0846% [at 6.95 µM]	-0.909% [at 6.95 µM]	-2.24% [at 6.95 µM]	-3.75% [at 6.95 µM]	2.64% [at 6.95 µM]	13.1% [at 8.39 µM]	10.3% [at 8.39 µM]	-1.31% [at 6.97 µM]	-4.57% [at 6.97 µM]
O=C(O)c1ccccc1-c1ccc(C(F)(F)F)cc1	inactive	inactive	inactive	inactive	inactive	inactive	inactive	inactive	inactive	–	–	–	–	–	–	–	–	–	–
CCC(C)(C)C1CCC(OC)CC1 (stereo unspecified)	inactive	inactive	inactive	inactive	inactive	48.6 µM (active)	inactive	inactive	inactive	–	–	–	–	–	–	–	–	–	–
N#CC1(O)CCCCC1	inactive	inactive	inactive	inactive	inactive	inactive	inactive	inactive	inactive	–	–	–	–	–	–	–	–	–	–
CCOC(=O)Nc1ccc2c(c1)N(C(=O)CCN1CCOCC1)c1ccccc1S2	inactive	inactive	inactive	inactive	inactive	inactive	inactive	inactive	inactive	–	–	–	–	–	–	–	–	–	–
CC(C)CCCC(C)NCCC(C)C (stereo unspecified)	inactive	inactive	inactive	inactive	inactive	inactive	inactive	inactive	inactive	–	–	–	–	–	–	–	–	–	–
CCc1cc(S(=O)(=O)O)c2cc(C(C)C)cccc1-2	inactive	inactive	inactive	inactive	inactive	inactive	inactive	inactive	inactive	inactive	–	–	–	–	–	–	–	–	–
CCCCCCCCCCCl	inactive	inactive	inactive	inactive	inactive	inactive	inactive	inactive	inactive	inactive	–	–	–	–	–	–	–	–	–
CC(C)COC(=O)c1ccccc1O	inactive	inactive	inactive	inactive	inactive	inactive	inactive	inactive	inactive	–	–	–	–	–	–	–	–	–	–
CC(C=O)Cc1ccc(C(C)C)cc1 (stereo unspecified)	inactive	inactive	inactive	inactive	inactive	inactive	inactive	inactive	inactive	–	–	–	–	–	–	–	–	–	–
CCCc1ccc(N)cc1	inactive	inactive	inactive	inactive	inactive	inactive	inactive	inactive	inactive	–	–	–	–	–	–	–	–	–	–
CCCC(C)CO (stereo unspecified)	inactive	inactive	inactive	inactive	inactive	inactive	inactive	inactive	inactive	–	–	–	–	–	–	–	–	–	–
CCCC=O	inactive	inactive	inactive	inactive	inactive	inactive	inactive	inactive	inactive	–	–	–	–	–	–	–	–	–	–
CC(C)=CC(=O)O	inactive	inactive	inactive	inactive	inactive	inactive	inactive	inactive	inactive	inactive	–	–	–	–	–	–	–	–	–
COCc1ccc(COC)cc1	inactive	inactive	inactive	inactive	inactive	inactive	inactive	inactive	inactive	–	–	–	–	–	–	–	–	–	–
O=C(O)C(O)[C@H](O)[C@@H](O)[C@H](O)[C@H](O)CO (stereo partly specified)	inactive	inactive	inactive	inactive	inactive	inactive	inactive	inactive	inactive	–	–	–	–	–	–	–	–	–	–
CCCCCN(CCCCC)C(=O)C(CCC(=O)O)NC(=O)c1ccc(Cl)c(Cl)c1 (stereo unspecified)	inactive	inactive	inactive	inactive	inactive	inactive	inactive	inactive	inactive	–	–	–	–	–	–	–	–	–	–
NC1CCN(c2cccc(Cl)n2)CC1	inactive	inactive	inactive	inactive	inactive	inactive	inactive	inactive	inactive	inactive	–	–	–	–	–	–	–	–	–
CN(C)C(=O)C(CCN1CCC(O)(c2ccc(Cl)cc2)CC1)(c1ccccc1)c1ccccc1	inactive	inactive	inactive	inactive	inactive	inactive	inactive	inactive	inactive	–	–	–	–	–	–	–	–	–	–
C1C2OC2C2C1C1CC2C2OC12 (stereo unspecified)	inactive	inactive	inactive	inactive	inactive	inactive	inactive	inactive	inactive	inactive	–	–	–	–	–	–	–	–	–
COc1ccc(COC=O)cc1	inactive	inactive	inactive	inactive	inactive	inactive	inactive	inactive	inactive	–	–	–	–	–	–	–	–	–	–
CCCOc1ccccc1-c1nc2n[nH]nc2c(=O)[nH]1	inactive	inactive	inactive	inactive	inactive	inactive	inactive	inactive	inactive	–	–	–	–	–	–	–	–	–	–
NC(=O)c1ncn([C@@H]2O[C@H](CO)[C@@H](O)[C@H]2O)c1O	inactive	inactive	inactive	inactive	inactive	inactive	inactive	inactive	inactive	–	–	–	–	–	–	–	–	–	–
